Results on 1 compound are retold here after PubChem BioAssay AID651871 (Sanford-Burnham Center for Chemical Genomics, 2012).

The test deals with HL-1. Nature of the test: cardiomyocyte survival under oxidative or metabolic stress – cell-based, panel, H9c2 and HL-1, ATP luminescence, set 2, SAR follow-up (AID 651871).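 Also: cells exposed to stressor for 2 h before ATP readout; reference of the scale not given here.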 Conditions: H9c2/HL-1 cardiomyocytes, 2-deoxyglucose stress, with 2-deoxyglucose, run 3, at 19.8 µM (top of the series).

For the compound `COc1ccc2c(c1OC)C(=O)N1c3ccccc3C(=O)N(Cc3cccc(Cl)c3Cl)C21` (stereo unspecified), the activity (protection/inhibition) was found to be 22.5%.
